# HttQ103 aggreg: reduces HttQ103-GFP aggregates in PC12 cells; Potency, µM (doses to about 46.1 µM), without a hit: at the top dose activity change, negative = inhibition, hits mostly inhibitors; PC12 HttQ103-GFP aggregates, Acumen cytometry, 40 h; actives 1.1% (n = 220,000); note: potency is the fitted concentration of half-maximal effect; % is set by controls: 0 for no effect and ±100 for the full control effect; nearly all actives have a fitted effect of over 60% in size
#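 Compounds (qHTS titration) were added to PC12 cells expressing an ecdysone-driven HTT exon 1 Q103–GFP fusion after induction with 100 nM tebufenozide. Aggregate formation was measured as GFP objects in cell lysates.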
# PNC assembly inh: blocks assembly of the perinucleolar compartment; PC3M PTB-GFP, PNC prevalence imaging, 16 h; stronger effect = lower value; activity change (PNC), negative = inhibition, % at 10 µM; actives 3.1% (n = 140,000); AID 2417;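 active = readout at or below -70, meaning at least 70% loss of cells showing the perinucleolar compartment, a nuclear body marking cancer cells; inconclusive = readout between -30 and a set limit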;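 note: plate controls were DMSO wells for no effect and camptothecin positive control wells for full effect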
#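 PC3M cells stably expressing PTB-GFP, 750–1000 cells/well, treated 16 h at 37 °C with compound (23 nl of library stock), in duplicate. After paraformaldehyde fixation and Hoechst stain, imaged at 20x; PNC prevalence scored by image analysis.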
# HTT ATP protect: cytoprotection in Huntington HTT-Q103 PC12 cell model; PC12 HTT-Q103 induced, cytoprotection, ATP luminescence, 40 h; Potency, µM (series often up to 56.4 µM), for the others: cytoprotection (ATP increase), actives largely listed as activators; actives 0.14% (n = 230,000); AID 1471; note: potency is the fitted concentration of half-maximal effect; % of control where 0% means no effect; nearly all actives have a fitted effect of over 45% in size
#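 ATP quantification (ATPlite) reports survival of PC12 cells in which tebufenozide, 100 nM final, switches on Htt exon 1 with 103 glutamines linked to GFP; compounds are titrated.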
# HPGD block: blocks human HPGD enzyme activity; purified HPGD, NADH fluorescence kinetic, PGE2 substrate; Potency, µM, without a hit: at the top dose activity change, negative = inhibition, hits mostly inhibitors; actives 4.3% (n = 150,000); AID 894; active = well fitted inhibition curve with a large enough effect, not every such curve was filed as active; inconclusive = small, poorly fitted or top-dose-only effect, or another doubt; inactive = no such curve, though single readings can be large or run the other way; note: potency is the fitted concentration of half-maximal effect; % is set by controls: 0 for no effect and ±100 for the full control effect
#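 NADH formation kinetics: reaction with 30 uM PGE2 and 1 mM NAD+ (final), 20 nM enzyme, Tris-HCl pH 8 with Tween 20, after 15 min compound preincubation at room temperature. Fluorescence change, last versus first of five reads.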
# ALDH1A1 block: blocks purified human ALDH1A1 activity; P00352; Purified ALDH1A1, NADH fluorescence, propionaldehyde substrate; Potency, µM (highest dose often 75.3 µM), inactives show at the top dose activity, negative = inhibition, hits mostly inhibitors; actives 7.3% (n = 220,000); active = well fitted inhibition curve with a large enough effect, not every such curve was filed as active; inconclusive = small, poorly fitted or top-dose-only effect, or another doubt; inactive = no such curve, though single readings can be large or run the other way;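 note: potency is the fitted concentration of half-maximal effect; plate controls were no enzyme wells and a reference inhibitor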
# Target sequence (P00352 whole entry, looked up): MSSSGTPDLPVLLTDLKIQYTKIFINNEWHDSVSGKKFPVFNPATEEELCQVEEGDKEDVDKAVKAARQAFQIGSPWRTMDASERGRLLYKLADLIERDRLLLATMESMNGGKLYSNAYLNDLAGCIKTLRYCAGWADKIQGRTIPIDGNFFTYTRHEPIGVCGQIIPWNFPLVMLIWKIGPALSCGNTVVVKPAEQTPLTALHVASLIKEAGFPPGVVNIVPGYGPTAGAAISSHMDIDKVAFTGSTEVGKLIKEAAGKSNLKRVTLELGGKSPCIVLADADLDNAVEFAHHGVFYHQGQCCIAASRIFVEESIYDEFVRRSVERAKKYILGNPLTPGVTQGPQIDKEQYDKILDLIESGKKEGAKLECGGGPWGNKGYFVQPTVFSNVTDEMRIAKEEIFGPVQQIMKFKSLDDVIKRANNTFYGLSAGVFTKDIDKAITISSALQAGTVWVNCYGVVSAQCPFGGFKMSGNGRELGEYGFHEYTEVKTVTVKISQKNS
# CBFb RUNX1 block: CBF-beta/RUNX1 interaction disruption; AID 1477; Potency, µM (titrated, usually from 59.8 µM), for inactives: at the top dose activity, negative = inhibition, hits mostly inhibitors; Q01196+Q13951; AlphaScreen CBFb-His/RUNX1-biotin binding, biochemical; 230,000 tested, under 10 active; note: % of control where 0% means no effect
#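 Room-temperature protein-protein interaction test with 30 nM each of His-tagged CBF-beta and biotinylated RUNX1, 15 min with compound, then 90 min with nickel plus streptavidin beads. Signal read in AlphaScreen mode.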
# Numbers without * were called inactive; ? = inconclusive; · = not tested or not shown; [ ] = dose if it differs, or a comment. The list is not random: actives were taken first. Their share in the collection is about 11%. Unless noted, calls come from the whole dose curve; as a rule, active = well fitted curve in the direction sought with a large enough effect; inconclusive = small, poorly fitted or top-dose-only effect, or another doubt; inactive = no such curve, though single readings can be large; an effect the other way counts as inactive or inconclusive.
SMILES,HttQ103 aggreg,PNC assembly inh,HTT ATP protect,HPGD block,ALDH1A1 block,CBFb RUNX1 block
CC(=O)C1=C(O)C(=O)N(CCN2CCOCC2)C1c1ccccc1 (stereo not drawn),-1%,-14,23%[10 µM],-15%,25µM*,-1%
COc1ccc(OCC(=O)NC(=S)N2CCCc3ccccc32)cc1,?,?,5%,-16%,8.9µM*,?
CN(Cc1ccc(OC(F)F)cc1)C(=O)c1ccc2nccnc2c1,?,?,2%[10 µM],-10%,7%,-2%
CCN(c1ccccc1)c1cc(NC)[n+](C)c(C)n1,·,·,5%,0%,-13%,7%[21.7 µM]
O=C(CNC(=O)c1ccccc1)OCC(=O)N1c2ccccc2Sc2ccccc21,-5%,11,·,-19%,-3%,-5%
CCOC(=O)c1ccc(NC(=S)NC(=O)COc2ccccc2)cc1,?,33,·,?,22µM*,3%
O=C(OCc1ccc(F)cc1)c1ccc2c(c1)-c1ccccc1C2=O,3%,47,0%,-11%,5%,-7%
N#C/C(=C/c1ccc(O)c(O)c1)C(=O)OC/C=C/c1ccccc1,·,·,-26%,·,4.5µM*,?
CO/N=C(\C(=O)N[C@@H]1C(=O)N2C(C(=O)O)=C(CSc3nc(=O)c(O)nn3C)CS[C@@H]12)c1csc(N)n1,·,·,4%[1.9 µM],·,·,·
Cc1c(C(=O)NCCSCc2ccc(Cl)cc2Cl)cccc1[N+](=O)[O-],?,11,-76%,22µM*,?,-2%
COc1ccc(-c2cc(C(=O)N3CCCc4ccccc43)no2)cc1,-6%,-13,-16%,-24%,4µM*,12%
CCC1(CC)C(=O)N(C)C(=O)NC1=NCc1ccccc1,4%,?,-6%[0.074 µM],-1%,0%,7%
Cc1ccc(OCCSc2nc(NC(C)C)nc(NC(C)C)n2)cc1,-20%,?,·,-8%,5%,?
Cc1ccc(OCCCC(=O)Nc2ccccc2C(F)(F)F)cc1,1%,56,-27%,-9%,-4%,4%
Fc1cccc(CN2CCN(C(=S)NCCc3ccccc3)CC2)c1,-7%,·,·,·,?,6%
Cc1ccc(Cn2nnc3c(=O)[nH]c(C4CCN(S(=O)(=O)c5ccc(F)cc5)CC4)nc32)cc1,?,122,-1%[10 µM],-16%,0%,-3%
O=C(NCCCN1CCOCC1)C(Sc1ccccc1)c1ccccc1 (stereo not drawn),-10%,?,-15%[10 µM],-4%,6%,6%
CN1CCN(C(=O)c2ccc(CN3CCOCC3)cc2)CC1,16%,-93*,2%,-20%,-6%,3%
Cc1cc(C)c(S(=O)(=O)n2ccc3ccccc32)c(C)c1,10µM*,-14,-78%,-16%,16%,?
CC(C)CCNC(=O)CCS(=O)(=O)c1cccc2nonc12,-9%,-23,17%,-7%,10µM*,-5%
Cc1cc(C)c(S(=O)(=O)/N=C2/C=C(Sc3ncn[nH]3)C(=O)c3ccccc32)cc1C,3.5µM*,?,-98%[10 µM],0.89µM*,1.8µM*,-3%
Clc1nssc1=Nc1ccccc1,-3%,·,-16%,·,1.6µM*,-20%
CC(C)c1cc(C(=O)Nc2cc(Br)ccc2O)no1,9%,34,25%,8.9µM*,4%,1%
Cc1ccc(C2C(C(N)=S)=C(N)OC3=C2C(=O)CC(C)(C)C3)cc1 (stereo not drawn),-16%,?,5%[10 µM],-11%,14µM*,-1%
Cc1ccc(NC2=Nc3ccccc3CC2)cc1,1%,34,-43%,32µM*,-1%,-4%
CC1CCCCN1c1nc2nonc2nc1N1CCCCC1C (stereo not drawn),5%,?,-6%[10 µM],-14%,2.2µM*,11%
O=C(CON1C(=O)c2ccccc2C1=O)c1ccccc1,·,·,-12%[10 µM],-5%,?,·
COc1cccc(NC=C2C(=O)OC3(CCCCC3)OC2=O)c1,12%,22,-5%,-24%,1.6µM*,-4%
